Experimental data reported in PubChem BioAssay.

What follows are compounds tested against Albumin (Bos taurus) (UniProt P02769) (assay: bovine serum albumin binders on microarray, profiling panel, artefact control for SMM control protein annotation, biochemical, small-molecule microarray, Alexa647 label, 635/667 nm fluorescence (AID 1118;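 further: score merges 667 nm emission intensity and signal-to-noise per printed compound spot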)). Details: BSA-A647 binding, fluorescence 635 nm, higher = more signal.
Sequence of Albumin (Bos taurus) (P02769 whole entry, looked up): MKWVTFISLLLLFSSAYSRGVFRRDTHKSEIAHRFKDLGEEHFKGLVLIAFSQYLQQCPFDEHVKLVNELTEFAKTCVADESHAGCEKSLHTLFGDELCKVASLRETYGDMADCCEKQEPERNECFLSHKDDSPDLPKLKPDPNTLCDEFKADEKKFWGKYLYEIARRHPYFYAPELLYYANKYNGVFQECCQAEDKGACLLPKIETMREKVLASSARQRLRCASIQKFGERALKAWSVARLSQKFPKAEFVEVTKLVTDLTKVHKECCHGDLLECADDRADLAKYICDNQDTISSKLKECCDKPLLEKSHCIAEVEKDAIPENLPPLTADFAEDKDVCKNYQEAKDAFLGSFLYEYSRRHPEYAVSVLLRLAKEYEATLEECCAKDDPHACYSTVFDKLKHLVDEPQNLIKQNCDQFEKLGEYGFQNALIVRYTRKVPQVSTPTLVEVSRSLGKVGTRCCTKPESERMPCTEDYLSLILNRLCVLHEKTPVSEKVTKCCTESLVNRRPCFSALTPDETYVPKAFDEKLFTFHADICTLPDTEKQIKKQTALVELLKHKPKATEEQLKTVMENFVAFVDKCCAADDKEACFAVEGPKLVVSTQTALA
In the case of `O=C1C2C=CC(C(O)c3cc(C(F)(F)F)cc(C(F)(F)F)c3)N(Nc3ccc([N+](=O)[O-])cc3)C2C(=O)N1c1ccccc1` (stereo unspecified), the composite z-score is reported as 0.888.
Compound `COCCOC(=O)N1C(=O)[C@@]2(c3cc(C#CC4(O)CCCCCC4)ccc31)[C@H](C(=O)N1CCCCCCC1)[C@H]1C(=O)O[C@H](c3ccccc3)[C@H](c3ccccc3)N1[C@@H]2c1ccc(OCCO)cc1` has a composite z-score of 0.513.
Compound `CC(C)CNC(=O)[C@@H]1c2ccccc2C(=O)N(Cc2cc(F)cc(C(F)(F)F)c2)[C@H]1c1ccc(CO)cc1` has a composite z-score of 0.382.
`CCOC(=O)[C@H]1C/C=C/C[C@H](C(=O)OCC)C(=O)O[C@H]2[C@@H](OC)O[C@H](CO)[C@@H](OC(=O)CCc3ccccc3)[C@@H]2OC1=O` showed a composite z-score of 0.191.
`C=CC[C@@]1(C(=O)O)N=C(c2ccc(OCCCO)cc2)O[C@@H]1c1ccccc1` was tested, and the composite z-score was 0.771.
With `CCOC(=O)[C@@H]1[C@@H]2C(=O)N(CC)C(=O)[C@@H]2C[C@@H]1Sc1ccccc1` the composite z-score was 0.663.
`CC(C)CN1C(=O)[C@@]2(c3ccc([N+](=O)[O-])cc3)CC(=O)N(CC34CC5CC(CC(C5)C3)C4)[C@@H]2c2ccc(CO)cc21` showed a composite z-score of 0.291.
With `C=CC[C@@]1(C(=O)N2CCCCC2)N=C(c2ccc(OCCCO)cc2)O[C@@H]1c1ccccc1` the composite z-score was 0.676.
In the case of `C=CCOC(=O)[C@H]1[C@@H]2C(=O)O[C@@H](c3ccccc3)[C@@H](c3ccccc3)N2[C@@H](c2ccc(OCCOC(=O)[C@H]3C[C@H]4C(=O)N[C@@H](Cc5ccccc5)C(=O)N4[C@H]3c3ccc(O)cc3)cc2)[C@]12C(=O)Nc1ccc(I)cc12`, the composite z-score is reported as -0.175.
Compound `C=CC[C@@]12N=C(c3ccc(OCCCO)cc3)O[C@@H]1c1ccccc1N(CCS(=O)(=O)c1ccccc1)C2=O` has a composite z-score of 0.873.
`CC(C)N1CC=CC23O[C@@H]4C=CCCOC(=O)C4[C@H]2C(=O)N(CCO)[C@@H]3C1=O` (stereo partly specified) was tested, and the composite z-score was 0.0894.
Compound `CCOC(=O)C[C@H]1[C@H](OC(=O)c2ccc(-c3ccccc3)cc2)[C@@H](NC(=O)C2CCCCC2)c2cc(OCCCO)ccc2N1C(=O)c1ccccc1` has a composite z-score of 0.236.
`C=CCN1Cc2ccccc2C[C@@]2(N=C(c3ccc(OCCCO)cc3)O[C@H]2c2ccccc2)C1=O` showed a composite z-score of 0.247.
In the case of `O=C1O[C@H](c2ccccc2)[C@H](c2ccccc2)N2[C@H]1[C@@H](C(=O)O)[C@]1(C(=O)Nc3ccccc31)[C@H]2c1ccc(O)cc1`, the composite z-score is reported as -0.731.
`CN(C)CCCNC(=O)[C@@]1(C)c2ccccc2C(=O)N(Cc2cc(C(F)(F)F)cc(C(F)(F)F)c2)[C@H]1c1ccc(CO)cc1` showed a composite z-score of 0.193.
Work on `CCOC(=O)C[C@H]1[C@H](OC(=O)c2ccc(C(=O)c3ccccc3)cc2)[C@@H](NC(=O)c2ccc3ccccc3c2)c2cc(OCCCO)ccc2N1C(=O)c1ccccc1` yielded a composite z-score of 0.362.
`Cc1c(NC(=O)/C(C#N)=C/C=C/c2ccccc2[N+](=O)[O-])c(=O)n(-c2ccccc2)n1C` gave a composite z-score of 0.974.
`C=CC[C@]12N=C(c3ccc(OCCCO)cc3)O[C@H]1c1ccccc1N(C)C2=O` showed a composite z-score of 0.0095.
For `CC(C)CCC[C@@H](C)[C@H]1CC[C@@]2(C)C3=C(CC[C@]12C)[C@@]1(C)CC[C@H](OC(=O)c2ccc(Br)cc2)C(C)(C)C1CC3` (stereo partly specified), the composite z-score was -0.0217.
Work on `Cc1ccc(F)cc1S(=O)(=O)N[C@@H]1CCN(Cc2ccc(Oc3ccccc3)cc2)C1` yielded a composite z-score of -0.274.
Work on `COC(=O)[C@H](Cc1ccccc1)N1CC(/C=C/C2CC2)=C[C@@H]1[C@@H](O)Cc1ccccc1` yielded a composite z-score of 0.506.
For `CCN(CC)c1ccc(N2CC=CC34O[C@@H]5/C=C\CCC(C)OC(=O)C5[C@H]3C(=O)N(CCO)[C@@H]4C2=O)cc1` (stereo partly specified), the composite z-score was -0.694.
`Cc1ccc(S[C@]2(C(=O)NC3CC3)CC(=O)N(Cc3ccccc3Cl)[C@@H]2c2ccc(CO)cc2I)cc1` showed a composite z-score of 0.257.
`C[C@]1(C(=O)NCCN2CCOCC2)c2ccccc2C(=O)N(Cc2ccc(OC(F)(F)F)cc2)[C@H]1c1ccc(CO)cc1` showed a composite z-score of 0.723.
Work on `C[C@H]1C2=C3C(CC[C@H]4C(OCc5ccc(F)cc5C(F)(F)F)OC[C@](C)([C@@H]34)N(C(=O)OC(C)(C)C)C2)C2COC(=O)OCC21` (stereo partly specified) yielded a composite z-score of 0.963.
For `COCCOC(=O)N1C(=O)[C@@]2(c3cc(C#CCNC(N)=O)ccc31)[C@H](C(=O)N1CCCCCCC1)[C@H]1C(=O)O[C@H](c3ccccc3)[C@H](c3ccccc3)N1[C@@H]2c1ccc(O)cc1`, the composite z-score was 0.0763.
Work on `Cc1ccc(C(C)CC(O)C2C=CC3C(=O)N(c4ccccc4)C(=O)C3N2Nc2ccc(C(C)C)cc2)o1` (stereo unspecified) yielded a composite z-score of 0.935.
For `CC=CC(O)C1C=CC2C(=O)N(C)C(=O)C2N1Nc1ccc([N+](=O)[O-])cc1[N+](=O)[O-]` (stereo unspecified), the composite z-score was 0.9.
With `O=C(O)[C@]1(Cc2ccccc2)N=C(c2ccc(OCCCO)cc2)O[C@@H]1c1ccccc1` the composite z-score was 0.424.
Compound `[N-]=[N+]=NCc1ccccc1[C@H]1OC(c2ccc(OCCCO)cc2)=N[C@@]1(CCS(=O)(=O)c1ccccc1)C(N)=O` has a composite z-score of 0.736.
For `Cc1c(NC(=O)/C(C#N)=C/C=C/c2ccc(N(C)C)cc2)c(=O)n(-c2ccccc2)n1C`, the composite z-score was 0.376.
`COc1ccc([Si](C)(C)[C@@H]2[C@@H](CCO)O[C@]3(C(=O)N(Cc4cccc(N5C(=O)c6cccc7cccc5c67)c4)c4ccccc43)[C@H]2C)cc1` showed a composite z-score of 0.219.
For `COc1c(C)cc(-c2cc3c(c(Cc4ccccc4)n2)[Si](C(C)C)(C(C)C)OC3)cc1C`, the composite z-score was 0.0401.
In the case of `CON(C)C(=O)C=C1C[C@@H](c2cccc(Cl)c2)O[C@@H](c2cccc(Cl)c2)O1`, the composite z-score is reported as 0.268.
In the case of `COc1ccc(NN2C(C(O)c3ccccn3)C=CC3C(=O)N(C4CCCCC4)C(=O)C32)cc1` (stereo unspecified), the composite z-score is reported as 0.907.
Compound `CC(=O)n1cc(C(O)C2C=CC3C(=O)N(c4ccccc4)C(=O)C3N2Nc2ccccc2)c2ccccc21` (stereo unspecified) has a composite z-score of 0.408.
